Assay results: PubChem BioAssay

target: Torsin-1A (Homo sapiens) (UniProt O14656); test: torsin A mutant lysate binding on microarrays – cell lysate, small-molecule microarray, COS7 lysate, 635/667 nm fluorescence, primary screen (AID 1150); details: COS7 hTOR1A mutant lysate, 635 nm fluorescence, higher = more signal;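 note: score pools 667 nm emission and signal to noise measuring lysate protein binding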
Sequence (O14656 whole entry, looked up): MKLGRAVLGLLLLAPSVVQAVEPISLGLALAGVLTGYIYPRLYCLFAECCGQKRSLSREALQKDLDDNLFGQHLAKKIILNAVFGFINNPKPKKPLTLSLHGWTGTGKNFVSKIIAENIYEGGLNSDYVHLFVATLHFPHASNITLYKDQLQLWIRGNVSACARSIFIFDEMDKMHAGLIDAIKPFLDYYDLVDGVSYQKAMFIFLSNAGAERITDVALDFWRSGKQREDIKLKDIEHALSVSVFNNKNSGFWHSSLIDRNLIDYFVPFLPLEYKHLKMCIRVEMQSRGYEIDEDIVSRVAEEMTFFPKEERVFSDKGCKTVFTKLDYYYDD

| Structure (SMILES) | composite z-score |
| --- | --- |
| CCN(CC)c1ccc(N2CC=CC34O[C@@H]5/C=C\CCCOC(=O)C5[C@H]3C(=O)N(CCO)[C@@H]4C2=O)cc1 (some centres undefined) | -0.705 |
| C=CCNC(=O)[C@@H]1[C@H]2C(=O)O[C@H](c3ccccc3)[C@H](c3ccccc3)N2[C@H](c2ccccc2OCCO)[C@@]12C(=O)N(C(=O)OCCOC)c1ccc(C#CCNC(N)=O)cc12 | 0.697 |
| O=C1C[C@]2(c3ccc([N+](=O)[O-])cc3)C(=O)N(CCN3CCOCC3)c3cc(CO)ccc3[C@H]2N1C1CCCCC1 | -0.517 |
| CN1C(=O)C2C=CC(C(O)C3CC=CCC3)N(NC(=O)OC(C)(C)C)C2C1=O (centres undefined) | 1.12 |
| COCCCNC(=O)C1N=C(c2ccc(OCCCO)cc2)N(c2ccccc2)O1 (centres undefined) | 0.442 |
| C=C(COC)/C(=C/C[C@H](OC(=O)c1ccncc1)c1ccc(OCCO)cc1)c1cnc2ccccc2c1 | 0.953 |
| C=CC[C@@]1(C(=O)N(C)C)N=C(c2ccc(OCCCO)cc2)O[C@@H]1c1ccccc1N=[N+]=[N-] | 1.03 |
| C=CCOC(=O)[C@H]1[C@@H]2C(=O)O[C@@H](c3ccccc3)[C@@H](c3ccccc3)N2[C@@H](c2ccc(OCCOC(=O)[C@@H]3C[C@@H]4C(=O)N[C@@H](CCCC[N+](C)(C)C)C(=O)N4[C@@H]3c3ccc(O)cc3)cc2)[C@]12C(=O)Nc1ccccc12 | 1.23 |
| O=C1NC(=O)C2C1C=CC(C(O)c1cccc3ccccc13)N2Nc1ccccn1 (centres undefined) | 0.231 |
| COc1ccc(C(=O)Nc2cccc(CN3C(=O)[C@]4(O[C@H](CCO)[C@@H]([Si](C)(C)c5ccc(OC)cc5)[C@@H]4C)c4ccccc43)c2)cc1 | 0.424 |
| COC(=O)c1c(CC[C@@H](CO)NC(=O)N2CCC[C@H]2Cn2cc(-c3ccccn3)nn2)oc(C(C)=O)c1C(=O)OC | 1.2 |
| C=CCN1C(=O)[C@]2(O[C@H](CCO)[C@@H]([Si](C)(C)c3ccc(OC)cc3)[C@@H]2C)c2cc(N3C(=O)c4cccc5cccc3c45)ccc21 | 0.0015 |
| O=C(NCc1ccccc1)[C@@]1(CCS(=O)(=O)c2ccccc2)N=C(c2ccc(OCCCO)cc2)O[C@H]1c1ccccc1 | 1.16 |
| CC(C)C(=C=CC[C@@H](O)c1ccccc1OCCO)CCO | -0.455 |
| O=C(NCC(F)(F)F)[C@@H]1c2ccccc2C(=O)N(C2CCCCC2)[C@H]1c1ccc(CO)cc1 | -0.287 |
| CN1C(=O)C2C=CC(C(O)c3cccs3)N(Nc3ccccc3)C2C1=O (centres undefined) | 0.738 |
| COc1cc2c(cc1O)C(C1CC1)N(Cc1cc3c(cc1Br)OCO3)CC2 (centres undefined) | -0.416 |
| COCCOC(=O)N1C(=O)[C@@]2(c3cc(C#CCCO)ccc31)[C@H](c1ccc(OCCO)cc1)N1[C@H](c3ccccc3)[C@H](c3ccccc3)OC(=O)[C@H]1[C@@H]2C(=O)N1CCN(c2ncccn2)CC1 | 0.28 |
| O=C1O[C@H](c2ccccc2)[C@H](c2ccccc2)N2[C@H]1[C@@H](C(=O)NC[C@H](O)c1ccccc1)[C@]1(C(=O)Nc3ccccc31)[C@H]2c1ccc(OCCO)cc1 | 0.492 |
| O=C1c2ccccc2[C@](Cc2ccccc2I)(C(=O)NC2CC2)[C@H](c2ccc(CO)cc2)N1C1CCCCC1 | 0.68 |
| CC(=O)NCCCC[C@@H]1NC(=O)[C@@H]2C[C@H](C(=O)NCCCCCCNC(=O)CS)[C@H](c3cccc(OCCO)c3)N2C1=O | 0.669 |
| COCCOC(=O)N1C(=O)[C@@]2(c3cc(C#CC4=CCCCC4)ccc31)[C@H](C(=O)N1CCc3cc(OC)c(OC)cc3C1)[C@H]1C(=O)O[C@H](c3ccccc3)[C@H](c3ccccc3)N1[C@@H]2c1ccc(OCCO)cc1 | 0.295 |
| COCCOC(=O)N1C(=O)[C@@]2(c3cc(C#CC4=CCCCC4)ccc31)[C@H](C(=O)Nc1nc3ccccc3s1)[C@H]1C(=O)O[C@H](c3ccccc3)[C@H](c3ccccc3)N1[C@@H]2c1ccccc1OCCO | 0.956 |
| COc1ccc(C(O)C2C=CC3C(=O)N(c4ccccc4)C(=O)C3N2Nc2ccc(C(C)C)cc2)cc1OCc1ccccc1 (centres undefined) | 0.554 |
